Experimental findings from PubChem BioAssay AID504444 (National Center for Advancing Translational Sciences (NCATS), 2011) are described below.

The campaign covered roughly 360,000 compounds. About 7,500 (2.1%) were called active. Inconclusive results (about 20%) are left out. The full list was thinned out, with actives kept by preference. A number with no mark means an inactive call. Calls follow the shape of the dose curve; as a rule, active = well fitted inhibition curve with a large enough effect; inconclusive = small, poorly fitted or top-dose-only effect, or effect the other way; inactive = flat fitted curve, though single readings scatter.
% is scaled to controls: 0 for no effect and ±100 for the full control effect; potency is read from the fitted curve at half-maximal effect.

A short description of the test: Nrf2 qHTS screen for inhibitors. Also: nearly all actives have a fitted effect of over 60% in size. The note with it: A549 ARE-Fluc reporter, luciferase luminescence, 18-24 h; series mostly up to 46 µM; activity change, negative = inhibition: at the top concentration. The method, boiled down: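 Reporter: ARE-Fluc in A549. Exposure: 18-24 h, 37 °C, 5% CO2, 5% FBS OPTI-MEM. Readouts: fluorescent cytotoxicity (CellTiter-Fluor), then luminescent Nrf2 signal after BugLite.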
Take `CCOC(=O)c1cc(NC(=O)c2ccc(F)cc2)c(=O)n2c1oc1ccccc12`: the “activity change, negative = inhibition” value is -17.2%. The same measure, in the same setting: to `COc1ccc(CCNC(=O)CCCCn2c(=O)c3ccccc3n(Cc3ccccc3)c2=O)cc1OC` belongs -8.95%; to `CC(=O)Nc1ccc(NC(=O)C2CCCN(S(=O)(=O)c3ccc4c(c3)CCCC(=O)N4)C2)cc1` (stereo not drawn), 29.4%. In the case of `CCn1c(O)c(N=NC(=O)c2cccc(S(=O)(=O)N3CCCCC3)c2)c2ccccc21`, the Potency was 20.6 µM (active). On to `CCN(CC)S(=O)(=O)c1ccc(CNC(=O)CN2C(=O)NC3(CCc4ccccc43)C2=O)cc1` (stereo not drawn), for which the “activity change, negative = inhibition” value was -5.28%. On to `CC(C)(CNC(=O)Cc1ccc(Cl)cc1Cl)N1CCOCC1`, for which the “activity change, negative = inhibition” value is 1.4%. Regarding `O=S(=O)(c1ccc2c(c1)OCCO2)N1CCN(S(=O)(=O)c2cc(F)ccc2F)CC1`, the “activity change, negative = inhibition” value is 4.79%. As for `COc1ccc(S(=O)(=O)N2CCCCCC2)cc1NC(=O)Cc1ccc(OC)c(OC)c1`, the “activity change, negative = inhibition” value was -5.21%.

For `Cc1ccc(F)cc1NC(=O)CCSc1nc(-c2ccco2)cc(C(F)(F)F)n1`, the “activity change, negative = inhibition” value was -13.2%. With `COc1ccc(C)cc1NC(=O)COCc1cc(-c2cccs2)on1`, the “activity change, negative = inhibition” value is -15.1%. For `CN(C)c1ccc(Nc2c3c4c(cccc4n(C)c2=O)C(=O)c2ccccc2-3)cc1`, the Potency was 8.2 µM (active). For `CCOc1ccc(C(=O)/C=C/c2cn(CC(O)CN3CCCCCC3)c3ccccc23)cc1` (stereo not drawn), the “activity change, negative = inhibition” value was 22.8%.

Take `COc1cccc(CC(=NO)c2cccc(OC)c2)c1`: the “activity change, negative = inhibition” value was 5.27%. Same read-out and setting: to `CCOc1ccccc1N(CC)C(=O)c1cc2ccc3cccnc3c2[nH]1` belongs -16.9%. Turning to `CC(C)(C)n1nnnc1C(c1ccc(F)cc1)N1CCN(Cc2ccc3c(c2)OCO3)CC1` (stereo not drawn), the “activity change, negative = inhibition” value was -7.86%.

Turning to `COc1ccc(C(CNC(=O)c2cccc(S(=O)(=O)Nc3ccccc3Cl)c2)N2CCOCC2)cc1` (stereo not drawn), the Potency is 18.4 µM (active). For the compound `CCOC(=O)N1CCc2c(sc3c2c(=O)n(-c2ccc(CC)cc2)c(=O)n3C)C1`, the “activity change, negative = inhibition” value is -7.99%. On the same count and under the same terms, the value for `Cc1ccccc1Nc1nn2c(=O)c3ccc(C(=O)NCCc4ccc(Cl)cc4)cc3nc2s1` was -7.63%. Turning to `COc1ccc(CCNC(=O)c2nnc(CS(=O)(=O)c3ccccc3)o2)cc1OC`, the “activity change, negative = inhibition” value was 1.63%. With `Cc1cc(C(=O)NC2CCCc3c2cnn3-c2cccc(C)c2C)c(C)o1` (stereo not drawn), the Potency is 3.66 µM (active).

For `O=C(C[C@H]1C[C@H](C(=O)N2CCOCC2)[C@@]2(CCC3CCCC3)c3[nH]c4ccc(Cl)cc4c3CCN2C1=O)NCc1ccco1`, the Potency was 20.6 µM (active). In the case of `CN(C)C(=O)CCc1ccc2c3c([nH]c2c1)[C@]1(C)[C@@H](C(=O)N2CCCCC2)C[C@H](CC(=O)NCCC2=CCCCC2)C(=O)N1CC3`, the “activity change, negative = inhibition” value was -13.1%. On the same count and under the same terms, the value for `O=C(CCC(=O)c1ccccc1)NCc1cccc(C(F)(F)F)c1` was 3.64%; that for `Cc1ccc(CNC(=O)Cn2cnc3c(NCc4ccccc4)ncnc32)o1` was -7.86%. On to `CCOC(=O)c1cccc(NC(=O)C(Cc2ccccc2)NS(=O)(=O)c2cccc3nsnc23)c1` (stereo not drawn), for which the “activity change, negative = inhibition” value is 24.3%. Still for that read-out and setting: to `COc1cccc(CNC(=O)CSc2c3c(nc4cc(Cl)ccc24)CCCC3)c1` belongs -28.8%; to `COc1cccc(CNS(=O)(=O)c2ccc3c(c2)CC(C)N3C(C)=O)c1` (stereo not drawn), -2.36%.

Regarding `COc1ccc2ccccc2c1/C=N/NC(=O)c1cc(C)[nH]n1`, the “activity change, negative = inhibition” value was 10.1%.
